Shown is part of a subset that was picked to be rich in hits.
12-LOX inh = ALOX12 (human) lipoxygenase inhibition. P18054. purified 12hLO, xylenol orange hydroperoxide absorbance. Potency, µM (titrated, usually from 108 µM), without a hit: at the highest dose activity change, negative = inhibition, actives largely listed as inhibitors. 1.1% of 580,000 active. AID 1671190; further: potency means the concentration at half of the fitted maximal effect
Target sequence (P18054 whole entry, looked up): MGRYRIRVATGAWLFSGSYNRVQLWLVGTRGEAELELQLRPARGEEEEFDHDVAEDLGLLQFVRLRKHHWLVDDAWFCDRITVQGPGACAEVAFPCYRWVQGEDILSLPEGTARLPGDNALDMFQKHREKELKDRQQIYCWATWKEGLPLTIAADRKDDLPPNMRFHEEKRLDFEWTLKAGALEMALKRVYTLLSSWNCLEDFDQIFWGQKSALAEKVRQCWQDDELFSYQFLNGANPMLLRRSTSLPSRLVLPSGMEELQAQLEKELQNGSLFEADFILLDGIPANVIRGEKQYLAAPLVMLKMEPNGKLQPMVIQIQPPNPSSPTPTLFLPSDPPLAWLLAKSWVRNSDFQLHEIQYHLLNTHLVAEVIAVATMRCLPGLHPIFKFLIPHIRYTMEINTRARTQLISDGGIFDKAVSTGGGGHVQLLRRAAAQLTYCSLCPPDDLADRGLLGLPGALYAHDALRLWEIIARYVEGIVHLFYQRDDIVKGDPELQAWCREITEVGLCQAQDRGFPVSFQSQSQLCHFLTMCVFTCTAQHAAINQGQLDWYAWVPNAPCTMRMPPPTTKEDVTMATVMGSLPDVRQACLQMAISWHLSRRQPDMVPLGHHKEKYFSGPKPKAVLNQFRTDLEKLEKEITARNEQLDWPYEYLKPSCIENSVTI
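Purified human 12hLO (150 nM final) in 25 mM Hepes, 0.01% Triton X-100, pH 7.0 was preincubated 15 min at room temperature with compound. Then 40 uM arachidonic acid was added, 30 min. Hydroperoxide was read by Fe-XO absorbance ratio 573/405 nm.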
IL-1B inflam inh = blocks inflammasome-driven IL-1 beta release. THP-1 LPS/ATP IL-1B secretion, AlphaLISA, 16 h; stronger effect = lower value. activity change, % at 57.5 µM. 4.7% of 360,000 active; in the data active means activity change below about -50%; inconclusive means mostly about -30% to -49%
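THP-1 cells pretreated 1 hr with compounds (up to 57.5 uM final), then stimulated with LPS (250 ng/mL final) plus ATP (1.25 mM final); secreted IL-1B measured by AlphaLISA after 16 hr, decreased signal indicating inhibition.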
DT40 TDP1 CPT = DT40-hTDP1 cell growth loss with CPT; AID 686979; 12% of 420,000 active; chicken DT40 Tdp1-/-;hTDP1 cells + 20 nM CPT, ATP luminescence, 48 h; Potency, µM (series often up to 46.2 µM), inactives show top-dose activity change, negative = growth inhibition, actives largely listed as inhibitors; further: potency means the concentration at half of the fitted maximal effect; nearly all actives have a fitted effect of over 55% in size
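Chicken DT40 Tdp1-/- cells stably complemented with human TDP1 were seeded at 400 cells/well in medium containing 20 nM camptothecin, exposed to pin-transferred compounds, and grown at 37 °C for at least 48 hr. Viability was read as ATP luminescence.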
DT40 TDP1 no CPT = qHTS for Inhibitors of human tyrosyl-DNA phosphodiesterase 1 (TDP1): qHTS in cells in absence of CPT. DT40 Tdp1-/- hTDP1 cells, no CPT, ATP luminescence, 48 h. Potency, µM (top dose mostly 46.2 µM), without a hit: top-dose activity change, negative = growth inhibition, actives largely listed as inhibitors. 15% of 420,000 active; further: potency means the concentration at half of the fitted maximal effect; nearly all actives have a fitted effect of over 55% in size
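Growth of hTDP1-complemented DT40 Tdp1-knockout cells is measured by ATP luminescence after at least 48 hr compound exposure at 37 °C, with DMSO substituting for the 20 nM CPT used in the parallel screen.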
HT1080-NT tox = kills 2HG-producing HT-1080-NT fibrosarcoma cells | HT-1080-NT fibrosarcoma viability, CellTiter-Glo ATP luminescence, 48 h | Potency, µM (doses to about 46.1 µM), for inactives: top-dose activity, negative = less viability, actives largely listed as cytotoxic | 1.6% of 360,000 active | AID 686970;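 further: NT is the 2HG producing partner of a matched IDH1 knockdown line; potency means the concentration at half of the fitted maximal effect; 0% = DMSO-treated cells and -100% = media-only wells without cells; nearly all actives have a fitted effect of over 55% in size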
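Compounds were tested in concentration-response format on HT-1080-NT cells for 48 hours at 37 degrees C. Cell viability came from CellTiter-Glo luminescence; curves were classified by r2, response magnitude and activity.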
HT1080 IDH1KD tx = kills HT-1080 cells with IDH1 knockdown | HT-1080 IDH1 knockdown viability, ATP luminescence, 48 h | 2% of 360,000 active | Potency, µM (highest dose often 46.1 µM), for inactives: top-dose activity, negative = toxicity, hits mostly cytotoxic | AID 686971;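 further: potency means the concentration at half of the fitted maximal effect; 0% = DMSO wells and -100% = cell-free medium wells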
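Viability of IDH1-knockdown HT-1080 fibrosarcoma cells was assessed by CellTiter-Glo after 48 h at 37 °C with titrated compound; concentration-effect curves were classified by fit quality and response size.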
* hit, by the source's call; [ ] = remark or other dose. Unless noted, the call rests on the fitted dose curve; in most records, active means well fitted curve in the direction sought with a large enough effect; inconclusive means small, poorly fitted or top-dose-only effect, or another doubt; inactive means no such curve, though single readings can be large; an effect the other way counts as inactive or inconclusive. Unless noted, on the % scale 0 is the no-effect control and ±100 the full control effect.

Results for O=C(Cc1ccsc1)N[C@@H]1COCC[C@@H]1OCc1cscn1 ?
12-LOX inh: 13%

Results for Cc1ccc(NC(=O)C2CCCN(c3cnn(Cc4ccccc4)c(=O)c3)C2)c(C)c1 (stereo not drawn) ?
12-LOX inh: -11%

How did COc1ccccc1NC(=O)N(CCN1CCCC1)Cc1cc2cc(C)ccc2[nH]c1=O do in these assays?
12-LOX inh: -16%; IL-1B inflam inh: 6; DT40 TDP1 CPT: inconclusive; DT40 TDP1 no CPT: inconclusive; HT1080-NT tox: -3%[9.24 µM]; HT1080 IDH1KD tx: inconclusive

What do the screens show for `COC(=O)c1ccc(C)c(NC(=O)CCNC(=O)c2ccc([N+](=O)[O-])cc2)c1`?
12-LOX inh: -9%; IL-1B inflam inh: 10; DT40 TDP1 CPT: -13%; DT40 TDP1 no CPT: -9%; HT1080-NT tox: 5%; HT1080 IDH1KD tx: 10%

Results for Cc1cccc(-n2c(SCC(=O)c3ccccc3)nnc2-c2ccc(Br)cc2)c1 ?
12-LOX inh: inconclusive; DT40 TDP1 CPT: 16µM*; DT40 TDP1 no CPT: 18µM*

Results for CC(=O)Nc1cccc(OCC(=O)Nc2cccc(S(=O)(=O)N3CCCC3)c2)c1 ?
12-LOX inh: -1%; IL-1B inflam inh: 11; DT40 TDP1 CPT: 21µM*; DT40 TDP1 no CPT: 21µM*; HT1080-NT tox: -6%; HT1080 IDH1KD tx: -2%

Results for COc1ccc(-c2noc(CCC(=O)N3CCN(c4ccccc4C)CC3)n2)cc1 ?
12-LOX inh: inconclusive; IL-1B inflam inh: 34; DT40 TDP1 CPT: inconclusive; DT40 TDP1 no CPT: -17%; HT1080-NT tox: -2%; HT1080 IDH1KD tx: -4%

Results for COC(=O)c1c(C(=O)OC)n(CCCN)c2ccc(C)cc12 ?
12-LOX inh: 9%; IL-1B inflam inh: inconclusive; DT40 TDP1 CPT: 23µM*; DT40 TDP1 no CPT: 13µM*; HT1080-NT tox: inconclusive; HT1080 IDH1KD tx: inconclusive

How did CCN(C(=O)COC(=O)c1ccc2[nH]c(C)c(C)c2c1)c1c(N)n(Cc2ccccc2)c(=O)[nH]c1=O do in these assays?
12-LOX inh: inconclusive; IL-1B inflam inh: 0; DT40 TDP1 CPT: 18µM*; DT40 TDP1 no CPT: -30%; HT1080-NT tox: 5%; HT1080 IDH1KD tx: 2%

What do the screens show for `CC(=O)Nc1ccc(Sc2ncccc2C(=O)Nc2ccc(F)cc2)cn1`?
12-LOX inh: -10%[57.4 µM]; IL-1B inflam inh: 61; DT40 TDP1 CPT: 9.2µM*; DT40 TDP1 no CPT: 7.3µM*; HT1080-NT tox: inconclusive; HT1080 IDH1KD tx: inconclusive

Results for Cc1cc(C)c2cc3c(N)c(C(=O)N4CCOCC4)sc3nc2c1 ?
12-LOX inh: -28%; IL-1B inflam inh: -76*; DT40 TDP1 CPT: -8%; DT40 TDP1 no CPT: inconclusive; HT1080-NT tox: 0%; HT1080 IDH1KD tx: -6%

What do the screens show for `COc1ccc(C(CCN2CCCC2)c2c(OC)cc(OC)c3c(-c4ccccc4)cc(=O)oc23)cc1` (stereo not drawn)?
12-LOX inh: inconclusive; IL-1B inflam inh: -6; DT40 TDP1 CPT: inconclusive; DT40 TDP1 no CPT: 16µM*; HT1080-NT tox: inconclusive; HT1080 IDH1KD tx: -3%

What do the screens show for `O=C(Nc1cc(Cl)ccc1O)c1cc(-c2ccco2)on1`?
12-LOX inh: inconclusive; IL-1B inflam inh: -27; DT40 TDP1 CPT: 6%; DT40 TDP1 no CPT: -29%; HT1080-NT tox: 0%; HT1080 IDH1KD tx: -9%

Results for CCN(CC)c1ccc(NC(=O)c2ccccc2Br)cc1S(=O)(=O)Nc1ccccc1OC ?
12-LOX inh: 35µM*; IL-1B inflam inh: -60*; DT40 TDP1 CPT: 12µM*; DT40 TDP1 no CPT: 10µM*; HT1080-NT tox: 0%; HT1080 IDH1KD tx: 2%

How did FC(F)(F)c1cccc(N2CCN(c3ccc4nnc(-c5ccccc5)n4n3)CC2)c1 do in these assays?
12-LOX inh: inconclusive; IL-1B inflam inh: inconclusive; DT40 TDP1 CPT: 16µM*; DT40 TDP1 no CPT: inconclusive; HT1080-NT tox: -2%; HT1080 IDH1KD tx: -12%

What do the screens show for `CCCCCn1c(CNC(=O)c2ccccc2)nc2ccccc21`?
12-LOX inh: 0%; DT40 TDP1 CPT: inconclusive; DT40 TDP1 no CPT: inconclusive

How did CCC(C)NCc1ccc(C)cc1 (stereo not drawn) do in these assays?
12-LOX inh: 10%

How did COc1ccc(-c2nc3sc(CCNC(=O)c4cc(OC)c(OC)c(OC)c4)c(C)n3n2)cc1 do in these assays?
12-LOX inh: -12%; DT40 TDP1 CPT: 23µM*; DT40 TDP1 no CPT: 16µM*

What do the screens show for `Cc1cccc(C)c1NS(=O)(=O)c1ccc2c(c1)[C@H]1C=CC[C@H]1[C@@H](c1ccc(Cl)cc1)N2`?
12-LOX inh: inconclusive; DT40 TDP1 CPT: 16µM*; DT40 TDP1 no CPT: 13µM*

What do the screens show for `O=C(CSc1ccc2nc(-c3ccccc3)cn2n1)Nc1ccccc1C(F)(F)F`?
12-LOX inh: -49%; DT40 TDP1 CPT: -26%; DT40 TDP1 no CPT: inconclusive

What do the screens show for `O=[S+]([O-])(c1cccs1)N1CCc2nc(C3CC3)nc(-c3ccc(Cl)cc3)c2CC1`?
12-LOX inh: 25%

How did O=C(O)c1ccc(/C=C/C(=O)c2cccs2)cc1 do in these assays?
12-LOX inh: -1%

How did COc1cccc(-c2nc3cc(NC(=O)c4ccc(C)c([N+](=O)[O-])c4)ccc3o2)c1 do in these assays?
12-LOX inh: 45µM*

Results for Cc1ccccc1C(=O)N1CCC(C(=O)N2CCN(S(=O)(=O)c3ccccc3F)CC2)CC1 ?
12-LOX inh: -9%; IL-1B inflam inh: -4; DT40 TDP1 CPT: inconclusive; DT40 TDP1 no CPT: -25%; HT1080-NT tox: -11%; HT1080 IDH1KD tx: 16%

How did CN1CC2(CCN(Cc3cn[nH]c3-c3cccs3)CC2)CC1C(=O)N1CCOCC1 (stereo not drawn) do in these assays?
12-LOX inh: 29%

How did O=C(O)c1ccc(-c2nc3ccccc3[nH]2)cc1 do in these assays?
12-LOX inh: -11%; IL-1B inflam inh: 26; DT40 TDP1 CPT: 9%; DT40 TDP1 no CPT: 11%; HT1080-NT tox: 1%; HT1080 IDH1KD tx: 1%

Results for COc1cccc(N2CCN(C(=O)c3c(C)oc4ncnc(N5CCOCC5)c34)CC2)c1 ?
12-LOX inh: -17%; DT40 TDP1 CPT: 2%; DT40 TDP1 no CPT: -17%

Results for Cc1occc1-c1nnc(SCC(=O)Nc2ccccc2-c2ccccc2)n1C ?
12-LOX inh: 0%; IL-1B inflam inh: -11; DT40 TDP1 CPT: inconclusive; DT40 TDP1 no CPT: 16µM*; HT1080-NT tox: 3%; HT1080 IDH1KD tx: 7%

High-throughput results from PubChem BioAssay.
